Shown are actives, neighbours in structure and some others; about 1.1% of the full set was active somewhere.
SARS PLpro yeast: inhibitors of SARS-CoV papain-like protease in yeast. S. cerevisiae expressing SARS-CoV PLpro, growth rescue. Potency, µM (doses to about 32.9 µM), for inactives: at the highest dose activity, positive = growth rescue, actives largely listed as activators. 0.19% of 330,000 active. AID 485353; calls by dose curve; note: 0% is about no effect; nearly all actives have a fitted effect of over 55% in size
Giardia FBPA inh-1: Giardia lamblia aldolase inhibition | purified Giardia FBPA | Potency, µM (top dose mostly 59.6 µM), for the others: at the top dose activity, negative = inhibition, most hits filed as inhibitors | 0.71% of 290,000 active | AID 2451; note: % is set by controls: 0 for no effect and ±100 for the full control effect; nearly all actives have a fitted effect of over 55% in size
Target sequence (A8B2U2 whole entry, looked up): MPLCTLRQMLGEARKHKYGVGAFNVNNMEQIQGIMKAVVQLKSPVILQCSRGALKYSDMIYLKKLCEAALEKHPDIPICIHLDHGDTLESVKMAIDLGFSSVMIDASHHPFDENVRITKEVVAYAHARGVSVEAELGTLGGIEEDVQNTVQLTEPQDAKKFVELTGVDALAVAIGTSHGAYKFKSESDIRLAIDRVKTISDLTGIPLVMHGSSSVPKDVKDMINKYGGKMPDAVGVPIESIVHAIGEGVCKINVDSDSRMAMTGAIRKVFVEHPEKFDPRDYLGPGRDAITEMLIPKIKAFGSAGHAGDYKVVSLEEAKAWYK
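40 nM FBPA preincubated 10 min at RT with compound (up to 57.5 uM final), then substrate plus GAPDH/TPI/NAD/arsenate coupling and diaphorase/resazurin added. Fluorescence read after 20 min at RT, 525/598 nm.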
AmpC detergent: AmpC beta-lactamase inhibition with detergent present | 0.041% of 370,000 active | AmpC hydrolysis of nitrocefin, absorbance 480 nm, 0.01% Triton | Potency, µM (titrated, usually from 114 µM), for inactives: at the top dose activity change, negative = inhibition, most hits filed as inhibitors | P00811;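 note: 0% = no-compound wells and -100% = no-enzyme wells; nearly all actives have a fitted effect of over 25% in size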
Target sequence (P00811 whole entry, looked up): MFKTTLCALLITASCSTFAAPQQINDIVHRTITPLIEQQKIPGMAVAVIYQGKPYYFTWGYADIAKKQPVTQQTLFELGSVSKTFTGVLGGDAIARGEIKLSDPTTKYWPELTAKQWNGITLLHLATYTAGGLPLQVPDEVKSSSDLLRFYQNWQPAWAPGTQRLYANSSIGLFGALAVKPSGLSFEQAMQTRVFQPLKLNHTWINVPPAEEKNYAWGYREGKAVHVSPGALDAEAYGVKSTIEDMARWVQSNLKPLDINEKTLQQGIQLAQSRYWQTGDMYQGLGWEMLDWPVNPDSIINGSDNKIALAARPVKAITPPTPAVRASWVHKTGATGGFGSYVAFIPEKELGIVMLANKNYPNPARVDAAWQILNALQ
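20 mM phosphate pH 7.0 + 0.01% (detergent screen) or 0.0001% Triton X-100; 5.3 nM AmpC reagent; cpd preinc 15 min RT; nitrocefin (800 uM stock) to start; A480 q20 s × 4 min; Activity was normalised to no-enzyme and no-compound control wells.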
AmpC inh no detg: blocks E. coli AmpC beta-lactamase in detergent-free assay; 0.52% of 330,000 active; AID 485341; AmpC nitrocefin hydrolysis, absorbance 480 nm, 0.0001% Triton; Potency, µM (titrated, usually from 57.1 µM), inactives show at the highest dose activity change, negative = inhibition, usual class: inhibitors;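 note: plate controls were no compound for no effect and no enzyme for full effect; nearly all actives have a fitted effect of over 20% in size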
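AmpC (5.3 nM in the dispensed reagent) in 20 mM phosphate pH 7.0 with 0.01% (detergent screen) or 0.0001% Triton X-100 was preincubated with compounds for 15 min at room temperature. Nitrocefin was then added from an 800 uM solution, and hydrolysis was followed at 480 nm.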
Giardia growth: inhibitors of Giardia lamblia growth | shares compounds with Giardia FBPA inh-1 | Giardia lamblia trophozoite growth inhibition | Potency, µM (highest dose often 57.5 µM), for inactives: top-dose activity change, negative = inhibition, actives largely listed as inhibitors | 5% of 1,500 active;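 note: trophozoites exposed to compound for 48 h at 37 °C; % is set by controls: 0 for no effect and ±100 for the full control effect; nearly all actives have a fitted effect of over 70% in size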
Mammalian tox: counter-screen for Giardia aldolase inhibitors: mammalian cell toxicity. AID 2786. mammalian cell viability counter-screen, qHTS. shares compounds with Giardia FBPA inh-1. Potency, µM (series often up to 57.5 µM), for inactives: at the top dose viability change, negative = toxicity, actives largely listed as inhibitors. 4% of 1,500 active;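 note: Chinese hamster ovary cells used as mammalian cytotoxicity surrogate; viability measured as cellular ATP by luminescence; compound exposure lasted 48 h before reading; % is set by controls: 0 for no effect and ±100 for the full control effect; nearly all actives have a fitted effect of over 60% in size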
Giardia FBPA inh-2: confirmation of Giardia fructose-bisphosphate aldolase inhibitors. shares compounds with Giardia FBPA inh-1. purified Giardia aldolase enzyme activity, qHTS. 5% of 1,500 active. Potency, µM (titrated, usually from 57.5 µM), for the others: top-dose activity change, negative = inhibition, usual class: inhibitors; note: % is set by controls: 0 for no effect and ±100 for the full control effect; nearly all actives have a fitted effect of over 45% in size
Rabbit FBPA inh: blocks rabbit muscle aldolase in Giardia aldolase selectivity test; Potency, µM (doses to about 57.5 µM), for inactives: top-dose activity, negative = inhibition, usual class: inhibitors; shares compounds with Giardia FBPA inh-1; 4% of 1,500 active; Rabbit muscle FBPA enzyme inhibition, selectivity counter-screen; note: % is set by controls: 0 for no effect and ±100 for the full control effect; nearly all actives have a fitted effect of over 60% in size
GAPDH counter: GAPDH inhibition flagged for Giardia aldolase hits; 6% of 1,500 active; AID 2795; Potency, µM (top dose mostly 57.5 µM), without a hit: at the highest dose activity change, negative = inhibition, most hits filed as inhibitors; GAPDH coupling enzyme counterscreen, biochemical, qHTS; shares compounds with Giardia FBPA inh-1; note: % is set by controls: 0 for no effect and ±100 for the full control effect; nearly all actives have a fitted effect of over 55% in size
Numbers without * were called inactive; [ ] = remark or other dose. Unless noted, calls come from the whole dose curve; as a rule, active = well fitted curve in the direction sought with a large enough effect; inconclusive = small, poorly fitted or top-dose-only effect, or another doubt; inactive = no such curve, though single readings can be large; an effect the other way counts as inactive or inconclusive. Potency is the fitted concentration of half-maximal effect.

Screening O=c1oc2c(O)c(O)cc3c(=O)oc4c(O)c(O)cc1c4c23 returned SARS PLpro yeast 1.41µM*, Giardia FBPA inh-1 1.99µM*, AmpC detergent inconclusive, AmpC inh no detg -35.8%, Giardia growth 15.2%, Mammalian tox 4.1%, Giardia FBPA inh-2 inconclusive, Rabbit FBPA inh inconclusive and GAPDH counter inconclusive.
Screening COc1ccc(C(=O)OCn2nnc3ccccc3c2=O)cc1OC returned SARS PLpro yeast 3.7%, Giardia FBPA inh-1 6.1%, AmpC detergent -3.7% and AmpC inh no detg -6.0%.
Screening C/C(CCc1ccccc1)=N\NC(=S)NCCc1ccccc1 returned SARS PLpro yeast 1.0%, Giardia FBPA inh-1 23.1%, AmpC detergent -8.5% and AmpC inh no detg -31.3%.
Screening CN(C)c1ccc(/C=N/NC2=NS(=O)(=O)c3ccccc32)cc1 returned SARS PLpro yeast 1.0%, Giardia FBPA inh-1 inconclusive, AmpC detergent -7.3% and AmpC inh no detg -21.4%.
O=[N+]([O-])c1cc(C(F)(F)F)cc([N+](=O)[O-])c1Sc1n[nH]c(C(F)(F)F)n1 was read as SARS PLpro yeast -0.6%, Giardia FBPA inh-1 17.7µM*, AmpC detergent -6.9%, AmpC inh no detg -21.2%, Giardia growth inconclusive, Mammalian tox -6.0%, Giardia FBPA inh-2 -5.8%, Rabbit FBPA inh 9.6% and GAPDH counter -13.5%.
For C[C@H](NC(=O)c1cc2c(cn1)[nH]c1ccccc12)C(=O)O the results were SARS PLpro yeast 0.1%, Giardia FBPA inh-1 -18.6%, AmpC detergent -2.3%, AmpC inh no detg -31.8%, Giardia growth -0.8%[38.3 µM], Mammalian tox -9.3%, Giardia FBPA inh-2 -12.0%, Rabbit FBPA inh -4.7% and GAPDH counter -7.1%.
For CSc1cccc(NC(=S)N2CCC(N(C)C3CCCCC3)CC2)c1 the results were SARS PLpro yeast 0.7%, Giardia FBPA inh-1 12.6µM*, AmpC detergent 2.9%, AmpC inh no detg -8.3%, Giardia growth inconclusive, Mammalian tox -7.6%, Giardia FBPA inh-2 -5.3%, Rabbit FBPA inh -1.8% and GAPDH counter 3.1%.
COc1cccc(C(=O)N2CCN(Cc3ccccn3)CC2)c1 was read as SARS PLpro yeast -0.5%, Giardia FBPA inh-1 25.1µM*, AmpC detergent inconclusive, AmpC inh no detg -1.2%, Giardia growth 65.8%, Mammalian tox 11.4%, Giardia FBPA inh-2 2.8%, Rabbit FBPA inh -2.8% and GAPDH counter -26.4%.
Screening COC(=O)CC1C(=O)NCCN1C(=S)NC(=O)c1sc2ccccc2c1Cl (configuration not stated) returned SARS PLpro yeast 0.7%, Giardia FBPA inh-1 15.8µM*, AmpC detergent inconclusive, AmpC inh no detg -2.6%[2.29 µM], Giardia growth 13.1%, Mammalian tox 3.4%, Giardia FBPA inh-2 5.1%, Rabbit FBPA inh 8.1% and GAPDH counter 11.6%.
COC(=O)CC1C(=O)NCCN1C(=O)c1sc2ccccc2c1Cl (configuration not stated) was read as SARS PLpro yeast -0.1%, Giardia FBPA inh-1 1.8%, AmpC detergent 5.9% and AmpC inh no detg -3.7%.
For Cc1ccc(C2=NN(CC(=O)NCCCN(CC(C)C)CC(C)C)C(=O)CC2)cc1 the results were AmpC detergent -3.2%.
Screening O=C(O)C1CCN(Cc2ccccn2)CC1 returned SARS PLpro yeast 3.5%, Giardia FBPA inh-1 -18.8%, AmpC detergent -8.7% and AmpC inh no detg -5.7%.
For COc1ccc(S(=O)(=O)N2CCC(N3CCN(Cc4ccccc4)CC3)CC2)cc1 the results were SARS PLpro yeast -3.1%, Giardia FBPA inh-1 12.6µM*, AmpC detergent 2.6%, AmpC inh no detg 13.4%, Giardia growth 63.4%, Mammalian tox -1.8%, Giardia FBPA inh-2 4.9%, Rabbit FBPA inh 1.5% and GAPDH counter 16.0%.
For COC(=O)C(N)CCCN=C(N)N[N+](=O)[O-] (configuration not stated) the results were Giardia FBPA inh-1 -2.3%.
Screening COc1cc(C(=O)NCCCc2nc3ccccc3n2CC(C)C)cc(OC)c1OC returned AmpC detergent -1.0%.
Screening O=S1(=O)N=C(N/N=C/c2ccc(Br)o2)c2ccccc21 returned SARS PLpro yeast 1.0%, Giardia FBPA inh-1 inconclusive, AmpC detergent 2.6% and AmpC inh no detg -21.2%.
O=C(O)Cn1cnc2c(=S)nc[nH]c21 was read as SARS PLpro yeast 0.1%, Giardia FBPA inh-1 3.54µM*, AmpC detergent 3.5%, AmpC inh no detg 88.8%, Giardia growth -4.2%[38.3 µM], Mammalian tox -3.8%, Giardia FBPA inh-2 -4.0%, Rabbit FBPA inh -4.3% and GAPDH counter -8.3%.
For COc1cc(/C=N/NC2=NS(=O)(=O)c3ccccc32)cc(OC)c1OC the results were SARS PLpro yeast 2.1%, Giardia FBPA inh-1 7.94µM*, AmpC detergent 6.1%, AmpC inh no detg -27.0%, Giardia growth -14.3%, Mammalian tox 5.7%, Giardia FBPA inh-2 12.9%, Rabbit FBPA inh 8.5% and GAPDH counter 6.5%.
Screening Cn1cc(Br)c(C(=O)NC(=S)Nc2ccc(S(N)(=O)=O)cc2)n1 returned SARS PLpro yeast -2.5%, Giardia FBPA inh-1 15.8µM*, AmpC detergent -4.2%, AmpC inh no detg -22.9%, Giardia growth -26.0%, Mammalian tox 9.6%, Giardia FBPA inh-2 2.8%, Rabbit FBPA inh 8.7% and GAPDH counter 11.9%.
Screening COC(=O)/C(=C/Nc1cccc2ccccc12)[N+](=O)[O-] returned SARS PLpro yeast -15.2%, Giardia FBPA inh-1 inconclusive, AmpC detergent 10.5%, AmpC inh no detg -19.3%, Giardia growth -18.9%[38.3 µM], Mammalian tox -14.7%, Giardia FBPA inh-2 inconclusive, Rabbit FBPA inh inconclusive and GAPDH counter inconclusive.
For CC(OC(=O)c1ccc(NS(=O)(=O)c2ccc3[nH]c(=O)[nH]c3c2)cc1)C(=O)Nc1ccc(Cl)cc1 (configuration not stated) the results were SARS PLpro yeast -0.1%, Giardia FBPA inh-1 2.4%, AmpC detergent -12.9% and AmpC inh no detg -41.9%.
Screening COc1cccc(C(=O)N2CCN(Cc3ccccn3)CC2)c1OC returned SARS PLpro yeast -11.4%, Giardia FBPA inh-1 inconclusive, AmpC detergent 7.7% and AmpC inh no detg 6.5%.

Screening data as filed in PubChem BioAssay.
